According to publication PMC4336329 (PLoS ONE, 2015):
In all, about 310,000 compounds went through this assay and about 14,000 (4.5%) showed an effect of 50% or more. The effect is printed as a negative number. What follows is part of a selection rich in strong results, with near analogues and random picks from the rest.

Target: human ether-à-go-go-related gene (hERG) potassium channel (human, UniProt Q12809)
Assay: primary screen, population patch clamp on CHO cells stably expressing hERG; higher = less effect of the substance
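Note: peak tail current of the secondary pulse compared with the same well before compound.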

human ether-à-go-go-related gene (hERG) potassium channel, sequence (Q12809 whole entry, looked up): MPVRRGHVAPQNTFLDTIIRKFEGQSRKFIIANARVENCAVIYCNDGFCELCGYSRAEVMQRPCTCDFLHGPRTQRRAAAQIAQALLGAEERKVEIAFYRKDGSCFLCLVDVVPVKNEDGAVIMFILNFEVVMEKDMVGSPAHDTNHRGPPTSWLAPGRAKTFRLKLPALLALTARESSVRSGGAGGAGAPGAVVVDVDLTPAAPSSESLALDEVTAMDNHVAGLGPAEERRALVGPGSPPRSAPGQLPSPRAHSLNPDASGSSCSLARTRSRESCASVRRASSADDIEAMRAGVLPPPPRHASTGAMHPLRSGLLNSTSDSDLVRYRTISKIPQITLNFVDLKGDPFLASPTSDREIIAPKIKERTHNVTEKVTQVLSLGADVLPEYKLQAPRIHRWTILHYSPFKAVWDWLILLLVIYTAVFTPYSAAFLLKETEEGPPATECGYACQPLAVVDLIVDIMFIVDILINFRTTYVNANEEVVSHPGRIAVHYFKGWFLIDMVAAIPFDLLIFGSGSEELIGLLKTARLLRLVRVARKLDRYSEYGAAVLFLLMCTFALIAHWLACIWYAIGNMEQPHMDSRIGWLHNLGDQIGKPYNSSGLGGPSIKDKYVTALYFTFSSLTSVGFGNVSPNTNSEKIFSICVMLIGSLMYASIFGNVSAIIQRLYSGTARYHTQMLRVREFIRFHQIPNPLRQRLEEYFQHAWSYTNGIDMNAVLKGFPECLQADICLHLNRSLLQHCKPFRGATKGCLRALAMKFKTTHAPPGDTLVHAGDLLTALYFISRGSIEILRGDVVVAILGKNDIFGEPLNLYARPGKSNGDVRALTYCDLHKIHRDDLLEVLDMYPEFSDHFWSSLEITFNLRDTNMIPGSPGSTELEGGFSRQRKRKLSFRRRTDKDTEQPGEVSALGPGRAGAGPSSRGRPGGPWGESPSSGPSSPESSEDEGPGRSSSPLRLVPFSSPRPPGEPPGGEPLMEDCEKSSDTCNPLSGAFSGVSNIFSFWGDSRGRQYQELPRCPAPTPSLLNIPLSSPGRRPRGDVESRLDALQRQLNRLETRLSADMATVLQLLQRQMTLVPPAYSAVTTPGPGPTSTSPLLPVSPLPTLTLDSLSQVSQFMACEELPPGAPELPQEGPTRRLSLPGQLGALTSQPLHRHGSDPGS

Row | Compound | hERG current change (%, negative = inhibition) at 10uM
1 | CCOc1ccc(Br)cc1S(=O)(=O)Nc1ccccc1N1CCOCC1 | -15.8%
2 | O=C(COc1ccc(Br)cc1Cl)NNC(=O)c1ccccc1 | 2.57%
3 | Cc1cccc(N2CCN(C(=O)c3ccc(CS(=O)Cc4cccc(Cl)c4)o3)CC2)c1C (stereo not shown) | -13.5%
4 | CCCC(NCC(O)COc1ccc(-c2ccccc2)cc1)c1ccccc1 (stereo not shown) | 10.3%
5 | Cc1ccc(-c2noc(CN(C(=O)CCCCCN3C(=O)c4ccccc4C3=O)C(C)C)n2)cc1 | -15.3%
6 | COc1ccc(S(=O)(=O)Nc2cccc(F)c2C)cc1C(=O)N1CCOCC1 | 6.33%
7 | CCN(CC(=O)Nc1ccc(NC(C)=O)cc1)C(=O)COc1ccc2ccccc2c1 | -10.1%
8 | COc1ccc(OC)c(C2(O)CSC(=Nc3cccnc3)N2Cc2ccco2)c1 (stereo not shown) | -16.3%
9 | Cc1cc(Cl)nc(Cl)c1C(=O)NC(=O)NCCC(C)C | 6.83%
10 | Cc1cc(C)cc(NC(=O)CCCN2C(=O)C(c3ccccc3)Oc3cccnc32)c1 (stereo not shown) | -1.03%
11 | Cc1cc(OCC(=O)NCc2ccncc2)c2c3c(c(=O)oc2c1)CCC3 | -10.3%
12 | O=C1CN(O)C=C2N=c3ccccc3=C2N1c1ccc([N+](=O)[O-])cc1 | -26.6%
13 | CCc1cc(C(=O)N2CCN(c3ccccn3)CC2)sc1C | -3.12%
14 | CCOc1cccc(OCCCCn2ccnc2)c1 | -9.04%
15 | CCCOc1ccc(/C=c2\sc3ncnn3c2=O)cc1 | 6.61%
16 | Clc1ccc(-c2nc(NCCCN3CCOCC3)c3ccccc3n2)cc1 | -18.9%
17 | CCOc1ccccc1NC(=O)CN1CCC(C(=O)c2ccc(F)cc2)CC1 | -20.9%
18 | COc1ccc(CNC(=O)CN(Cc2ccccc2Cl)C(=O)c2csnn2)cc1 | -34.8%
19 | Cc1ccc2nc(-c3ccncc3)c(NC3CCCCC3)n2c1 | 9.35%
20 | C/C(=N\NC(=O)c1csc(C)c1C)c1ccc(Cl)s1 | -0.674%
21 | COc1ccccc1Nc1nc(N)nc(CN2CCC(Cc3ccccc3)CC2)n1 | -84.5%
22 | CN(c1ccccc1)S(=O)(=O)c1ccc(Cl)c(C(=O)NCCc2c[nH]c3ccccc23)c1 | -15.8%

Row | Compound | hERG current change (%, negative = inhibition) at 10uM
23 | COC(=O)c1ccc(NC(=O)C2CCN(C(=O)c3cc(OC)c(OC)c(OC)c3)CC2)cc1 | 6.73%
24 | O=c1c2cc(NC(=S)N3CCCCC3)ccc2nc2n1CCCCC2 | -55.7%
25 | Clc1ccc(CN2CCN(c3ncccn3)CC2)cc1 | -4.03%
26 | CCOC(=O)C1CCCN(c2nc3c(C)cccn3c(=O)c2/C=C(\C#N)C(=O)NCc2ccco2)C1 (stereo not shown) | -49.7%
27 | COc1cccc(-n2c(CN3CCN(c4ccccc4)CC3)nc3ccc([N+](=O)[O-])cc3c2=O)c1 | -8.34%
28 | Cn1nc(-c2ccccc2F)c2cc(C(=O)Nc3ccc4c(c3)OCCO4)sc21 | 14.8%
29 | CC1Cc2ccccc2N1C(=S)NC(=O)C1(C)CC1(Cl)Cl (stereo not shown) | 30.1%
30 | FC(F)(F)c1cccc(Cn2c3[n+](c4ccc(C(F)(F)F)cc42)CCCCC3)c1.[Cl-] | -17.6%
31 | Cc1ccc(NC(=O)c2cc(S(=O)(=O)N(C)C)ccc2N2CCCC2)cc1S(=O)(=O)N(C)C | -26.5%
32 | CCCCCCn1cnc2c(oc3nc4c(cc32)CCCC4)c1=O | 5.16%
33 | Cc1nc2ccc(C(=O)Nc3ccccc3Cl)cc2s1 | 10.5%
34 | COc1ccc([C@H]2CC(=O)C=C(c3cc4ccccc4c4ccccc34)C2)cc1 | 13.6%
35 | O=C(CCN1CCN(c2ccccc2)CC1)Nc1ccccc1F | 8.14%
36 | Nc1nc(CSC(=S)N2CCN(c3ccccc3)CC2)nc(Nc2ccc(F)cc2)n1 | 2.14%
37 | COc1ccccc1N1CCN(C(=O)CSc2nnc3c4ccccc4nc(Cc4ccccc4)n23)CC1 | -4.18%
38 | C=CCN1C(=Nc2cccnc2)SCC1(O)c1ccc(C)cc1 (stereo not shown) | 4.64%
39 | CC(C)C(=O)NCCc1nc2ccccc2n1CCCOc1ccc(Cl)cc1 | -41.7%
40 | O=C(c1ccccn1)C1CCCN(Cc2cn[nH]c2-c2cc3ccccc3o2)C1 (stereo not shown) | -70%
41 | CCN1/C(=C2\SC(=S)N(Cc3ccccc3)C2=O)Sc2ccccc21 | 13.6%
42 | Cc1ccc(NC(=O)COC(=O)C2CC(=O)N(Cc3ccccc3)C2)cc1S(=O)(=O)N(C)C (stereo not shown) | 7.45%
43 | CC(=O)c1cc(CN2CCC(N3CCC(C(=O)N4CCCC4)CC3)CC2)cs1 | -2.23%
44 | NC(=O)c1oc2ccccc2c1NC(=O)c1nc2ccccc2s1 | 6.28%

Row | Compound | hERG current change (%, negative = inhibition) at 10uM
45 | O=C(C[n+]1cc(Br)cc2ccccc21)c1ccc(F)cc1.[Br-] | -41.6%
46 | O=C(COC(=O)C1CC(=O)N(Cc2ccccc2)C1)Nc1ccccc1F (stereo not shown) | 7.39%
47 | OCC1(CCc2ccccc2)CCCN(CCCc2ccccc2)C1 (stereo not shown) | -70.9%
48 | O=C(NCc1ccccc1)c1ccc(Cl)cc1 | 2.26%
49 | Cc1nc(-c2cccc(NC(=O)c3cccs3)c2)cs1 | -23.3%
50 | O=C(Cc1ccccc1)Nc1ccc(NC(=O)c2ccc(Br)cc2)cc1 | 15.4%
51 | Cn1c2ccccc2c2nnc(SCC(N)=O)nc21 | -7.5%
52 | CN(C)CCCOc1cccc(Oc2ccccc2)c1.O=C(O)C(=O)O | -34.5%
53 | CNC(=O)/C(=C/c1ccc2c(c1)OCO2)NC(=O)c1ccc(Br)cc1 | -63.4%
54 | Cn1c(=O)cc(SCC(=O)N2CCN(C(=O)c3ccco3)CC2)c2ccccc21 | -27.4%
55 | O=C1NC(=O)C(CCc2ccncc2)(Cc2ccc3c(c2)OCO3)C(=O)N1CCc1ccccc1 (stereo not shown) | -32.5%
56 | O=C(Nc1cccc(F)c1)NC1CC2CCCC(C1)N2C1CC1 (stereo not shown) | -8.34%
57 | COC(=O)C1(C)NC(c2ccc(Cl)cc2)C2C(=O)N(c3ccccc3)C(=O)C21 (stereo not shown) | -3.27%
58 | CC(=C/C(=O)O)/C(=C/c1ccccc1)C(=O)O | 15.6%
59 | O=C(CCC(=O)N1CCOc2ccc(Cl)cc21)NCCCN1CCC(Cc2ccccc2)CC1 | -75%
60 | CCCCn1c(SCC(=O)NC2CCCC2)nnc1-c1ccco1 | -54.8%
61 | CC#CC[N+](C)(C)CCCCCCCCCC.[Br-] | -48.8%
62 | COc1cc(C2NC(=O)c3ccccc3O2)cc(OC)c1OC (stereo not shown) | -9.55%
63 | Cc1ccc(OCc2cc(C(=O)N3CCN(c4ccccc4)CC3)no2)cc1C | -0.317%
64 | O/N=C1\CCCc2c1nc(-c1ccccc1F)n2O | 26.1%
65 | CC12CN(C(=S)Nc3ccccc3)CC(C)(CN(C(=S)Nc3ccccc3)C1)C2=O | 10.3%
66 | CC(=O)Nc1ccc(CN2CCC(CO)(CCOc3ccccc3)CC2)cc1 | -69.9%

Row | Compound | hERG current change (%, negative = inhibition) at 10uM
67 | Cc1cc(Cl)ccc1C(=O)C1CCCN(C(=O)c2ccc3ncccc3c2)C1 (stereo not shown) | -29.5%
68 | CSc1ccc(/C=N\Nc2nncn2N)cc1.Cl | 10.9%
69 | COc1ccc(OC)c(CN2CCN(CCc3ccccc3)C(CCO)C2)c1 (stereo not shown) | -60.6%
70 | Fc1ccc(C(c2nnnn2C2CCCC2)N(Cc2ccco2)CC2CCCO2)cc1 (stereo not shown) | -28%
71 | O=C(OCC(=O)N1CCN(C(=O)c2ccco2)CC1)c1cc(-c2cccc(Br)c2)nc2ccccc12 | -19.6%
72 | c1ccc(C2=Nn3c(nnc3-c3ccco3)SC2)cc1 | -25.9%
73 | COc1cc(/C=N\NC(=O)c2ccc(Cn3cc(Br)c([N+](=O)[O-])n3)o2)cc(OC)c1O | -11.9%
74 | CCC1CCCCN1CCCCOc1cccc(Cl)c1.O=C(O)C(=O)O (stereo not shown) | -72%
75 | CN(C)CCCn1cnc2c(c1=N)C(c1ccccc1)c1ccc3ccccc3c1O2 (stereo not shown) | -75.9%
76 | CCc1ccc(NC(=O)CSc2nc3ccccc3c(=O)n2CCCN2CCC(C)CC2)cc1 | -67.2%
77 | COc1ccc(C(=O)N/N=C/c2ccc(OC)c(CN3CCN(c4ccc(F)cc4)CC3)c2)cc1 | -74.2%
78 | O=C(NC1(Cc2ccccc2)CCN(CCc2cccs2)C1=O)c1ccccc1 (stereo not shown) | -1.81%
79 | CC(C)OC(=O)c1c(N)n(CC2CCCO2)c2nc3ccccc3nc12 (stereo not shown) | -29.3%
80 | O=C(COc1ccc(Br)cc1)N1CCN(C2CCCC2)CC1 | -63.6%
81 | COc1cccc(CNCCNC(=O)c2nonc2N)c1.Cl | 9.27%
82 | O=C(O)C1=C[C@H](c2ccc(C(F)(F)F)cc2)C[C@H](OCc2ccc(CO)cc2)O1 | 21.5%
83 | OCCC1CN(Cc2ccc3c(c2)CCO3)CCN1Cc1ccc(F)cc1 (stereo not shown) | -72.9%
84 | COc1ccc(CCNCC(O)COc2cccc(C(C)=O)c2)cc1OC.O=C(O)C(=O)O (stereo not shown) | -0.028%
85 | CS(=O)(=O)NCCSCc1c(F)cccc1Cl | 1.87%
